Results reported in PubChem BioAssay (Tox21).
“And” between values parts separate entries of the source, which are not always exact repeats. Equal entries are not always repeated. Records with an inconclusive call do not appear. Where a call stands in place of a potency, no number is given. A structure can be active in one record and inactive in another. The source made the active and inactive calls. Unless noted, calls come from the whole dose curve; as a rule, active = well fitted curve in the direction sought with a large enough effect in the repeat runs; inconclusive = weak or mixed curves; inactive = no such curve, though single readings can be large; an effect the other way counts as inactive or inconclusive.

Assays:
[1] = qHTS assay to identify small molecule agonists of the estrogen receptor alpha (ER-alpha) signaling pathway in the presence of an antagonist - cell viability counter screen (AID 1259386); conditions: VM7Luc4E2 viability, CellTiter-Fluor fluorescence, 22 h; series mostly up to 92.4 µM;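 note: cells exposed to compounds for 22 h at 37 °C before the viability read; nearly all actives have a fitted effect of over 30% in size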
Method in brief: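 Using estrogen-depleted VM7Luc4E2 cells, the 15-concentration compound series was applied together with 10.0nM ICI-182,780 and incubated 22hr at 37C/5% CO2. Cell viability was then scored by CellTiter-Fluor.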

[2] = target: Progesterone receptor (Homo sapiens) (UniProt P06401); experiment: qHTS assay to identify small molecule agonists of the progesterone receptor (PR) signaling pathway (AID 1346784; calls by dose curve; note: nearly all actives have a fitted effect of over 30% in size); conditions: PR-UAS-bla HEK293T, beta-lactamase FRET ratio, 16 h; series mostly up to 92.4 µM
Method in brief: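 PR-UAS-bla HEK 293T cells (beta-lactamase reporter under UAS) in 2% charcoal-stripped FBS, dosed with 23 nL compound after 6 hr, incubated 16hr at 37C. LiveBLAzer B/G FRET substrate added, fluorescence read after 2 hours.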

[3] = target: Progesterone receptor (Homo sapiens) (UniProt P06401); experiment: qHTS assay to identify small molecule antagonists of the progesterone receptor (PR) signaling pathway (AID 1346795; active = well fitted inhibition curve with a large enough effect in the signal ratio in the repeat runs, not every such curve was filed as active; the % refers to the signal ratio; note: potency is the fitted concentration of half-maximal effect); conditions: PR-UAS-bla HEK293T, beta-lactamase FRET ratio, 16 h; series mostly up to 92.4 µM
Method in brief: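 PR-UAS-bla HEK293T cells with beta-lactamase reporter under UAS control, in 2% charcoal-stripped FBS, treated with compounds plus 1 nM promegestone (R5020, final) for 16 hr at 37C. Read-out: FRET beta-lactamase substrate fluorescence after 2 hr at room temperature.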

[4] = qHTS assay to identify small molecule antagonists of the progesterone receptor (PR) signaling pathway - cell viability counter screen (AID 1346798); conditions: PR-UAS-bla HEK293T viability, CellTiter-Glo luminescence, 16 h; series mostly up to 92.4 µM; note: nearly all actives have a fitted effect of over 50% in size
Method in brief: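 PR-UAS-bla HEK293T cells, 3,000/well in 2% charcoal-stripped FBS medium, dosed with compounds plus R5020 agonist and incubated 16 h at 37C. Viability then measured in the same wells by CellTiter-Glo luminescence after 30 min at RT.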

[5] = qHTS assay to identify small molecule agonists of the progesterone receptor (PR) signaling pathway - cell viability counter screen (AID 1346799; calls by dose curve; note: nearly all actives have a fitted effect of over 45% in size; note: potency is the fitted concentration of half-maximal effect); conditions: PR-UAS-bla HEK293T viability, CellTiter-Glo luminescence, 16 h; series mostly up to 92.4 µM
Method in brief: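 Counter screen in the PR-UAS-bla HEK293T wells (2% charcoal-stripped FBS, 16 h compound exposure at 37 C) after the bla read. CellTiter-Glo added, 30 min at room temperature, luminescence read as cell viability.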

[6] = qHTS assay to identify small molecule antagonists of the TGF-beta/Smad signaling pathway - cell viability counter screen (AID 1346824); conditions: SBE-bla HEK293T viability, CellTiter-Glo luminescence; series mostly up to 76.8 µM; note: nearly all actives have a fitted effect of over 50% in size
Method in brief: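 Cytotoxicity counter-screen run in the same wells as the beta-lactamase Smad reporter read: CellTiter-Glo luminescence after 30 min at room temperature. HEK 293T SBE-bla cells had 5 hr compound exposure at 37 C with TGF-beta1 (0.25 ng/mL stock).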

[7] = qHTS assay to identify small molecule agonists of the TGF-beta/Smad signaling pathway - cell viability counter screen (AID 1346829); conditions: SBE-bla HEK293T viability, CellTiter-Glo luminescence, 5 h; series mostly up to 76.8 µM; note: top concentration of the series differs between compounds; nearly all actives have a fitted effect of over 45% in size
Method in brief: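 Compound-treated SBE-bla HEK 293T cells (5 hr, 37 C) were assessed for viability with CellTiter-Glo in parallel with the reporter read.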

[8] = qHTS assay to identify small molecule agonists of the TGF-beta/Smad signaling pathway (AID 1346859; active = well fitted activation curve with a large enough effect in the signal ratio in the repeat runs, not every such curve was filed as active; the % refers to the signal ratio); conditions: SBE-bla HEK293T, TGF-beta/Smad beta-lactamase reporter, 5 h; series mostly up to 76.8 µM
Method in brief: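 SBE-bla HEK293T cells plated overnight, then compound exposure for 5 h at 37 C. Beta-lactamase reporter read with LiveBLAzer B/G FRET substrate after 2 h at room temperature, fluorescence at 405 nm excitation, 460/530 nm emission.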

[9] = target: Thyrotropin-releasing hormone receptor (Homo sapiens) (UniProt P34981); experiment: qHTS assay to identify small molecule antagonists of the thyrotropin-releasing hormone receptor (TRHR) signaling pathway (AID 1346877; active = well fitted inhibition curve with a large enough effect in the repeat runs, not every such curve was filed as active); conditions: TRHR-HEK293, TRH-induced calcium fluorescence, antagonist mode; series mostly up to 51.3 µM
Method in brief: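 Calcium signal in dye-loaded TRHR/HEK293 cells; compounds added 5 min before TRH (1 nM final); fluorescence monitored 3 min at 1 s steps.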

[10] = target: Thyrotropin-releasing hormone receptor (Homo sapiens) (UniProt P34981); experiment: qHTS assay to identify small molecule agonists of the thyrotropin-releasing hormone receptor (TRHR) signaling pathway (AID 1346891; calls by dose curve); conditions: TRHR-HEK293 calcium fluorescence, agonist mode; series mostly up to 57.6 µM
Method in brief: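 HEK293 cells expressing TRHR plated 18 h at 37 C/5% CO2, calcium dye-loaded 2 h at 37 C, then compound added (agonist mode); kinetic calcium fluorescence read 3 min at 1 s intervals; 15 concentrations in triplicate.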

[11] = Human pregnane X receptor (PXR) small molecule agonists, qHTS cell viability counter screen (AID 1346977); conditions: PXR-Luc HepG2 viability, CellTiter-Fluor, 24 h; series mostly up to 92.4 µM; note: nearly all actives have a fitted effect of over 50% in size; note: potency is the fitted concentration of half-maximal effect
Method in brief: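 PXR-Luc HepG2 cells (2,000/well, 5% charcoal-stripped FBS) preincubated 5 hr, then exposed to compounds 24 hr at 37 C. Viability read in the same wells by CellTiter-Fluor fluorescence, reagent added at 23 hr, 1 hr incubation.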

[12] = Caspase-3/7 induction in HepG2 cells by small molecules, qHTS assay (AID 1346978); conditions: HepG2 caspase-3/7 activation, Caspase-Glo luminescence, 17 h; series mostly up to 92.4 µM; note: nearly all actives have a fitted effect of over 15% in size
Method in brief: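 Caspase-3/7 induction was measured by Caspase-Glo 3/7 luminescence (30 min, room temperature) after a 17 hr compound exposure of wild-type HepG2 cells seeded at 2,000 per well and pre-incubated 5 hr.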

[13] = Caspase-3/7 induction in CHO-K1 cells by small molecules, qHTS cell viability counter screen (AID 1346979); conditions: CellTiter-Fluor fluorescence, 17 h; series mostly up to 92.4 µM; note: nearly all actives have a fitted effect of over 35% in size; note: potency is the fitted concentration of half-maximal effect
Method in brief: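 Wild-type CHO-K1 cells (1,500/well) treated with compound after 5 h plating; after 16 h at 37C, viability read as CellTiter-Fluor fluorescence following 1 h reagent incubation, in the same wells as the caspase read.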

[14] = Caspase-3/7 induction in CHO-K1 cells by small molecules, qHTS assay (AID 1346980); conditions: CHO-K1 caspase-3/7 induction, Caspase-Glo luminescence, 17 h; series mostly up to 92.4 µM; note: nearly all actives have a fitted effect of over 15% in size
Method in brief: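 Luminescent Caspase-Glo 3/7 read (30min, room temperature) quantified apoptosis induction. Cells were wild-type CHO-K1, treated with compound for 17hr at 37 C and 5% CO2.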

[15] = Caspase-3/7 induction in HepG2 cells by small molecules, qHTS cell viability counter screen (AID 1346981); conditions: CellTiter-Fluor fluorescence, 17 h; series mostly up to 92.4 µM; note: nearly all actives have a fitted effect of over 30% in size; note: potency is the fitted concentration of half-maximal effect
Method in brief: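 After a 5-hr attachment period at 37 C and 5% CO2, wild-type HepG2 cells received compounds in DMSO. Sixteen hours later CellTiter-Fluor was dispensed and the fluorescent signal quantified after a further hour.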

[16] = target: Nuclear receptor subfamily 1 group I member 2 (Homo sapiens) (UniProt O75469); experiment: Human pregnane X receptor (PXR) small molecule agonists, qHTS assay (AID 1346982); conditions: PXR-Luc HepG2, CYP3A4 luciferase reporter, 24 h; series mostly up to 92.4 µM; note: nearly all actives have a fitted effect of over 35% in size; note: potency is the fitted concentration of half-maximal effect
Method in brief: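 Tox21 qHTS; PXR-Luc HepG2; compounds pinned from DMSO; 24 hr, 37 C; ONE-Glo luciferase detection, 30 min room temperature.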

[17] = target: Cytochrome P450 2D6 (Homo sapiens) (UniProt P10635); experiment: Cytochrome P450 Family 2 Subfamily D Member 6 (CYP2D6) small molecule antagonists: luciferase reporter qHTS assay (AID 1671196); conditions: P450-Glo CYP2D6 enzyme assay, luciferin luminescence, 1 h; series mostly up to 115 µM; note: nearly all actives have a fitted effect of over 50% in size; note: potency is the fitted concentration of half-maximal effect
Method in brief: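 Room-temperature luminescent CYP2D6 activity assay: compound preincubated 10 min with enzyme–substrate mix, NADPH-initiated reaction 1 h, detection reagent 20 min before reading.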

[18] = target: Nuclear receptor subfamily 1 group I member 2 (Rattus norvegicus) (UniProt Q9R1A7); experiment: Rat pregnane X receptor (rPXR) activation by small molecules, qHTS assay (AID 1346983); conditions: rPXR luciferase reporter cells, One-Glo luminescence, 24 h; stronger effect = higher value; note: nearly all actives have a fitted effect of over 20% in size
Method in brief: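 Luminescent readout (One-Glo luciferase, 30 min room temperature) followed 24 hr compound treatment at 37 C of rPXR cells plated 2,000 per well and preincubated 5hr; qHTS format with compounds delivered in DMSO.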

[19] = target: Nuclear receptor subfamily 1 group I member 2 (Homo sapiens) (UniProt O75469); experiment: CYP3A4 induction through human pregnane X receptor (PXR) by small molecules, qHTS assay (AID 1346984); conditions: DPX-2 HepG2 PXR, CYP3A4-luciferin luminescence, 24 h; series mostly up to 46.1 µM; note: nearly all actives have a fitted effect of over 40% in size
Method in brief: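 Cells (DPX-2; HepG2 with PXR element plus CYP3A4-promoter luciferase) settled 5hr, then were treated 24hr at 37C. A 3hr, 3uM-final Luciferin-IPA step preceded luminescence measurement with One-Glo.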

[20] = target: Nuclear receptor subfamily 1 group I member 2 (Homo sapiens) (UniProt O75469); experiment: Human pregnane X receptor (PXR) activation by small molecules, qHTS assay (AID 1346985); conditions: DPX-2 HepG2 CYP3A4-luciferase, 24 h; series mostly up to 38.3 µM; note: nearly all actives have a fitted effect of over 40% in size
Method in brief: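 DPX-2 cells (HepG2 co-transfected with a PXR response element and a CYP3A4-promoter luciferase construct) were seeded at 2,000 per well, rested 5 hr at 37C, then exposed to DMSO-dissolved compounds for 24 hr. Activation was read as luciferase luminescence.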

Nuclear receptor subfamily 1 group I member 2 (Rattus norvegicus), sequence (Q9R1A7 whole entry, looked up): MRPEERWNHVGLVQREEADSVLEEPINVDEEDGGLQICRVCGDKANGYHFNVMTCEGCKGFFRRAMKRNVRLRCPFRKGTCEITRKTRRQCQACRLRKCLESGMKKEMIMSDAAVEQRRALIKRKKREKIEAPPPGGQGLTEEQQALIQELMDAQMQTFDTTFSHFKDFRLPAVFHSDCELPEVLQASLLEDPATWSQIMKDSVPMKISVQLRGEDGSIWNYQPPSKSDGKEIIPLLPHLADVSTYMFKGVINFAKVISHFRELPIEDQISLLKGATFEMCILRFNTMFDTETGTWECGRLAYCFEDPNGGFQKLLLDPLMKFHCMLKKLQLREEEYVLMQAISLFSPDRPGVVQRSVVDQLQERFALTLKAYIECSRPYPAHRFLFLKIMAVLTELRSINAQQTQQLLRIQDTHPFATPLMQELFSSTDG
Cytochrome P450 2D6 (Homo sapiens), sequence (P10635 whole entry, looked up): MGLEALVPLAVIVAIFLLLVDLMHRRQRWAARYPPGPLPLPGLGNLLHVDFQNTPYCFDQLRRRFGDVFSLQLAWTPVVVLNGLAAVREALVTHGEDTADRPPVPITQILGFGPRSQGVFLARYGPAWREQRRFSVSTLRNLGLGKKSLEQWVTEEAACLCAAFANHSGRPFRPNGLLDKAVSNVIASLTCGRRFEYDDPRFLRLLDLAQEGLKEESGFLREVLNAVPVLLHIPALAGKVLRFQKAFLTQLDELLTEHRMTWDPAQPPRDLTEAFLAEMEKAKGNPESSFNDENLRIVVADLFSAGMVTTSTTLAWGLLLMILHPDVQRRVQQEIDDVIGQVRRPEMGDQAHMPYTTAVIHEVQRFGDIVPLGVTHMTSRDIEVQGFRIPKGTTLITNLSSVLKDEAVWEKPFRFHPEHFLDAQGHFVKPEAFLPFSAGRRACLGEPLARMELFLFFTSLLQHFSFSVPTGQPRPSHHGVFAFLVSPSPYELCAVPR
Progesterone receptor (Homo sapiens), sequence (P06401 whole entry, looked up): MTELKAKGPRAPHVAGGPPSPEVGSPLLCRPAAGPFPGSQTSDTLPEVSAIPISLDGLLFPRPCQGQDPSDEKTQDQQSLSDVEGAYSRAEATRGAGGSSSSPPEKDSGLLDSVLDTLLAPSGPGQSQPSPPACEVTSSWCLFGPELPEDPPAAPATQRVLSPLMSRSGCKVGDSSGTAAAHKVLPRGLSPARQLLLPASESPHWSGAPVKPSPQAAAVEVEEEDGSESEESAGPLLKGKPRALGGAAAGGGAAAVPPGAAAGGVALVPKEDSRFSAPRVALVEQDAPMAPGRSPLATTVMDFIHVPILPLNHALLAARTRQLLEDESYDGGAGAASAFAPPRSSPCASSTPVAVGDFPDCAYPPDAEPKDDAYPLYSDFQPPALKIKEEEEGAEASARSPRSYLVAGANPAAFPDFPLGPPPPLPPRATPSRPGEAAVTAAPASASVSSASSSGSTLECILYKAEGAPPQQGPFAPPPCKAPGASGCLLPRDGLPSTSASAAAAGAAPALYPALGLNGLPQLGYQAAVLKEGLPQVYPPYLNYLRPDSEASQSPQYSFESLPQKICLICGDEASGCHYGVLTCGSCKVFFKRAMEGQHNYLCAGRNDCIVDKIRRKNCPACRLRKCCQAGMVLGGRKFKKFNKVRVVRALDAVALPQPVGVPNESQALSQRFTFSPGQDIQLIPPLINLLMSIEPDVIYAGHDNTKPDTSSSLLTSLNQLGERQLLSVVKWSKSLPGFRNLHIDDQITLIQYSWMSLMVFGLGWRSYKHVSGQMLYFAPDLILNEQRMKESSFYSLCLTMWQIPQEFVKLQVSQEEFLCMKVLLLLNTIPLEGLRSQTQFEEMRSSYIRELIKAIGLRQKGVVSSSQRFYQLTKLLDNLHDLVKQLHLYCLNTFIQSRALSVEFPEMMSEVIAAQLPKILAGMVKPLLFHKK
Thyrotropin-releasing hormone receptor (Homo sapiens), sequence (P34981 whole entry, looked up): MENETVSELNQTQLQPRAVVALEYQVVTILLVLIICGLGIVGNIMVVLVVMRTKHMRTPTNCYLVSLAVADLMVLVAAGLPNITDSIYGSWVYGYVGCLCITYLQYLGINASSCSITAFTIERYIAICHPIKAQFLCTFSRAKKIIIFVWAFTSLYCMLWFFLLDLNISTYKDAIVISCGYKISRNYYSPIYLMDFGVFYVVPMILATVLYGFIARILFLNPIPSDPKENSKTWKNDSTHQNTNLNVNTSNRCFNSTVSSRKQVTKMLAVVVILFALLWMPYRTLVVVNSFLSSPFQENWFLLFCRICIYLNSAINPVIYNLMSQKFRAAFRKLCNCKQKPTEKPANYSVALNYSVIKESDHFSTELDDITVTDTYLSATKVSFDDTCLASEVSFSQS
Nuclear receptor subfamily 1 group I member 2 (Homo sapiens), sequence (O75469 whole entry, looked up): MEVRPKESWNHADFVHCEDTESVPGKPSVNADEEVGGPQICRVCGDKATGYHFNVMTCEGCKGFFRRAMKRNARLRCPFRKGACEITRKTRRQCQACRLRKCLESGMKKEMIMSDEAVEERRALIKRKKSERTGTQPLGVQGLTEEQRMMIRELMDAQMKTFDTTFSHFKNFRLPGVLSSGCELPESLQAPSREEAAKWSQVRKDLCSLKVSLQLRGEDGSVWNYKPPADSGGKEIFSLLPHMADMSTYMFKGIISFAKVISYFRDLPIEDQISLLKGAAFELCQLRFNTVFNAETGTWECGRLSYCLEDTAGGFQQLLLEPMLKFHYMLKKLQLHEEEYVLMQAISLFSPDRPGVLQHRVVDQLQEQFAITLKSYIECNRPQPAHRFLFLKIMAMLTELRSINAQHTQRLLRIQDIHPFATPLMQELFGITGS

Compound	Potency [1]	Potency [2]	Potency [3]	Potency [4]	Potency [5]	Potency [6]	Potency [7]	Potency [8]	Potency [9]	outcome [10]	Potency [11]	Potency [12]	Potency [13]	Potency [14]	Potency [15]	Potency [16]	Potency [17]	max activation [18]	Potency [19]	outcome [20]
CCCCCC(C)=O	inactive	inactive	inactive	inactive	inactive and 61.1 µM (active)	inactive	inactive	inactive	inactive	inactive	inactive and 61.1 µM (active)	inactive	inactive	inactive	inactive	inactive				
NC(N)=S	inactive	inactive	inactive	inactive	inactive	inactive	inactive				inactive	inactive	inactive		inactive	inactive	inactive			
Cc1ccc(C(C)C)cc1	inactive	inactive	inactive	inactive	inactive	inactive	inactive		inactive		inactive	inactive	inactive	inactive	inactive	inactive	inactive			
CC(=O)CC(=O)N(C)C	inactive	inactive	inactive	inactive	inactive	inactive	inactive	inactive	inactive		inactive	inactive	inactive	inactive	inactive	inactive	inactive			
CC/C=C(\C(=O)N[C@@H]1C(=O)N2C(C(=O)OCOC(=O)C(C)(C)C)=C(COC(N)=O)CS[C@H]12)c1csc(N)n1	inactive	inactive	inactive	inactive	inactive	inactive	inactive	inactive		inactive	inactive	inactive	inactive		inactive	inactive				
CCCCCCCCCCCCCC(=O)O	inactive	inactive	inactive	inactive		inactive	inactive	inactive	inactive	inactive	inactive	inactive	inactive	inactive	inactive	inactive	inactive			
O=C1C(N(CO)C(=O)NCO)N(CO)C(=O)N1CO (centres undefined)	inactive	inactive	inactive	inactive	inactive	inactive	inactive	inactive		inactive	inactive	inactive	inactive		inactive	inactive	inactive			
O=c1c(O)c(-c2ccc(O)c(O)c2)oc2cc(O)cc(O)c12	inactive	inactive	15.4 µM (active) and 16.8 µM (active)	inactive	inactive	inactive		inactive			inactive	inactive	54.5 µM (active)	inactive	48.6 µM (active) and 54.5 µM (active)	48.6 µM (active) and 69.1 µM (active)	63.4 µM (active) and inactive	-3.01% (inactive)	inactive	inactive
Cc1ccc([N+](=O)[O-])cc1N	inactive	inactive	inactive	inactive	inactive	inactive	inactive	inactive			inactive	inactive	inactive	inactive	inactive	inactive	35.5 µM (active) and 39.9 µM (active)			
O=C(O)Cc1c[nH]c2ccccc12	inactive	inactive	inactive	inactive	inactive	inactive	inactive				inactive	inactive	inactive	inactive	inactive	inactive				
Cc1cc(C)c(O)c(C)c1	inactive	inactive	inactive	inactive	inactive	inactive	inactive	inactive			inactive	inactive	48.6 µM (active) and inactive		inactive	30.6 µM (active) and inactive				
OCC(O)CS (centres undefined)	inactive	inactive	inactive	inactive	inactive	inactive	inactive	inactive	inactive	inactive	inactive	inactive	inactive	inactive	inactive	inactive	inactive	-1.93% (inactive)	inactive	inactive
OC[C@H]1O[C@@H](Oc2ccc(O)cc2)[C@H](O)[C@@H](O)[C@@H]1O	inactive	inactive	inactive	inactive		inactive	inactive	inactive			inactive	inactive	inactive		inactive	inactive		-0.143% (inactive)		inactive
CC(=O)C(C)C	inactive	inactive	inactive	inactive	inactive	inactive	inactive		inactive		inactive	inactive	63.4 µM (active) and inactive	inactive	inactive	inactive	inactive			
CCCCCNCCCCC	inactive	inactive	inactive	inactive	inactive	inactive	inactive	inactive	inactive		inactive	inactive	inactive	inactive	inactive	inactive				
Cc1nnc(NS(=O)(=O)c2ccc(N)cc2)s1	inactive	inactive	inactive	inactive		inactive	inactive	inactive			inactive	inactive	inactive	inactive	inactive	inactive	inactive			
OC1CCCCC1	inactive	inactive	inactive	inactive	inactive	inactive	inactive	inactive			inactive	inactive	inactive		inactive	inactive				
